The values that follow come from PubChem BioAssay (NCI).

The panel holds about 83,000 compounds, 20% with a hit somewhere; the sample as a whole holds those more often.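 Cell lines were cultured in 96-well plates, exposed to a single compound concentration, and assessed for percent growth 48 hours later.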 Active and inactive are the calls of the source. How the source made its calls: active means growth percent below 10; inactive means the rest.

The first test has as its system TK-10 renal. Kind of test: NCI-60 one-dose screen, 48 h (100 = growth as untreated, 0 = no growth, -100 = all killed). The following applies: 10 µM unless noted.
As to `Cc1ccc(S(=O)(=O)c2nc(S(=O)(=O)c3ccc(C)cc3)c(Cl)s2)cc1`, the growth is -50.4% (active).
Take `CCCCSc1nc(Nc2ccc(C(C)=O)cc2)c(C#N)c(-c2ccc(OC)cc2)n1`: the growth was -3.09% (active).
Still for that read-out and setting: with `CCOC(=O)C1=C(N)N(c2ccccc2)C2=C(C(=O)CC(C)(C)C2)C1c1ccc([N+](=O)[O-])cc1` (stereo not given) the figure was 113% (inactive).
Still for that read-out and setting: to `Cc1cccc(Nc2nc3ccccc3nc2/C=C/c2ccc(F)cc2)c1` belongs 151% (inactive).
Still for that read-out and setting: with `Cc1cccc(NC(=O)CN2CCN(c3ncnc4c3cnn4-c3ccccc3)CC2)c1` the figure was 130% (inactive).
`Cn1cc(-c2cc3nc(-c4c[nH]c5ccc(Br)cc45)cc(N)n3n2)c2ccccc21`: the growth is -90.3% (active).
The same measure, in the same setting: with `CC1(C)CC[C@]2(C(=O)O)CC[C@]3(C)C(=CCC4[C@@]5(C)C[C@@H](O)[C@@H]6OC(c7ccc(F)cc7)OC[C@@]6(C)C5CC[C@]43C)C2C1` (stereo not given in full) the figure was 26.9% (inactive).
Same read-out and setting: with `O=C(NN1C(=O)/C(=C/C=C/c2ccc([N+](=O)[O-])o2)SC1=S)c1cccc(O)c1` the figure was -96.3% (active); with `N/C(=N\c1nc2ccccc2s1)NC(=O)Nc1c(Cl)cccc1Cl`, 93.8% (inactive).
Same read-out and setting: to `O=C(CN1C(=O)/C(=C/c2ccccc2Cl)SC1=S)N1CCOCC1` belongs 112% (inactive); to `CN(C)c1nc(NCCNS(=O)(=O)c2ccc(C3=Nc4c(N)nc(N)nc4NC(c4ccc(C(F)(F)F)cc4)C3)cc2)nc(Nc2ccc(F)cc2)n1` (stereo not given), 59.4% (inactive).
On to `Cn1cc(-c2nnc(N)nc2-c2c[nH]c3ccc(Br)cc23)c2cc(Br)cnc21`, for which the growth was 37.7% (inactive).
The same measure, in the same setting: with `O=C(O)Cn1c(O)c(/C=C2/C=c3cc4c(cc3=NC2=O)OCCO4)sc1=S` the figure was 110% (inactive); with `N/C(=N\c1nc2ccccc2s1)NC(=O)Nc1ccc(Cl)cc1Cl`, -84.9% (active).
On the same count and under the same terms, with `Cc1ccc(-c2nc(C#N)c(S(=O)(=O)N3CCN(S(=O)(=O)c4ccccc4)CC3)o2)cc1` the figure was 81.2% (inactive); with `COc1cccc(-c2nc(Nc3ccc(S(N)(=O)=O)cc3)c3ccccc3n2)c1`, 47.3% (inactive).
Still for that read-out and setting: to `COc1ccc(/C=C/c2nc3ccccc3n3c(-c4ccc(Cl)cc4)nnc23)cc1` belongs 106% (inactive); to `CNS(=O)(=O)c1ccc(Nc2ccc(C(F)(F)F)cc2)c(-c2cn(C)cn2)c1`, 46.6% (inactive).
Turning to `CCS(=O)(=O)N1CCCC(C(=O)Nc2nc3ccc(NC(=O)c4ccc(F)c(OC)c4F)cc3s2)C1` (stereo not given), the growth is 83.8% (inactive).
Still for that read-out and setting: to `C#CCOc1cc(N(CC)CC)ccc1C(C(=O)NC(C)(C)C)N(C(=O)C1CCc2cc(F)ccc2O1)c1cc(C)cc(C)c1` (stereo not given) belongs 50.3% (inactive); to `C#CCOc1ccc(/C=N/Nc2nc(-c3ccc(Cl)cc3)cs2)cc1OC`, 131% (inactive).
Regarding `O=C(COc1ccc2c(c1)CCCC(=O)N2)NCc1ccccc1`, the growth is 110% (inactive).
The same measure, in the same setting: to `CN(C)c1nc(NCCNS(=O)(=O)c2ccc(C3=Nc4c(N)nc(N)nc4NC(c4ccccc4)C3)cc2)nc(Nc2ccc(F)cc2)n1` (stereo not given) belongs 65% (inactive).
Same read-out and setting: with `CC1(C)CC[C@]2(C(=O)O)CC[C@]3(C)C(=CCC4[C@@]5(C)C[C@@H](O)[C@@H]6OC(c7ccccc7F)OC[C@@]6(C)C5CC[C@]43C)C2C1` (stereo not given in full) the figure was 7.15% (active); with `Cc1cccc(-c2nc(Nc3ccc(C)c(S(N)(=O)=O)c3)c3ccccc3n2)c1`, 60.1% (inactive).
Take `Cn1cc(-c2cc(N)n3nc(-c4cn(C)c5ccccc45)cc3n2)c2cc(Cl)ccc21`: the growth was -42.9% (active).
With `CC1(C)CC[C@]2(C(=O)O)CC[C@]3(C)C(=CCC4[C@@]5(C)C[C@@H](O)[C@@H]6OC(c7ccco7)OC[C@@]6(C)C5CC[C@]43C)C2C1` (stereo not given in full), the growth is 29.2% (inactive).
For the compound `COc1ccc(Cc2nn(CC(=O)N/N=C/c3ccc(F)cc3)c(=O)c3c(C)noc23)cc1`, the growth was -3.12% (active).
As for `COc1cc2nc(SCc3ccccc3)n(-c3ccc(Cl)cc3)c(=O)c2cc1OC`, the growth is -38.8% (active).
On the same count and under the same terms, with `Cc1cccc(-c2nc(Nc3cccc(S(N)(=O)=O)c3)c3ccccc3n2)c1` the figure was 73.7% (inactive); with `COc1ccc2[nH]cc(-c3nnc(N)nc3-c3cn(C)c4ncc(Br)cc34)c2c1`, 46.3% (inactive); with `N/C(=N\c1nc2ccccc2s1)NC(=O)Nc1ccccc1Br`, -15.6% (active).

The next test has as its system ACHN renal. The test is described as above. To be noted: 10 µM unless noted.
For the compound `Cc1ccc(S(=O)(=O)c2nc(S(=O)(=O)c3ccc(C)cc3)c(Cl)s2)cc1`, the growth is -92.3% (active).
On the same count and under the same terms, with `CCCCSc1nc(Nc2ccc(C(C)=O)cc2)c(C#N)c(-c2ccc(OC)cc2)n1` the figure was 2.58% (active); with `CCOC(=O)C1=C(N)N(c2ccccc2)C2=C(C(=O)CC(C)(C)C2)C1c1ccc([N+](=O)[O-])cc1` (stereo not given), 87.9% (inactive).
Still for that read-out and setting: with `Cc1cccc(Nc2nc3ccccc3nc2/C=C/c2ccc(F)cc2)c1` the figure was 89.9% (inactive); with `Cc1cccc(NC(=O)CN2CCN(c3ncnc4c3cnn4-c3ccccc3)CC2)c1`, 79.9% (inactive); with `Cn1cc(-c2cc3nc(-c4c[nH]c5ccc(Br)cc45)cc(N)n3n2)c2ccccc21`, -98.4% (active).
The same measure, in the same setting: to `C#CCOc1ccc(/C=N/Nc2nc(-c3cc4cc(OC)ccc4oc3=O)cs2)cc1OC` belongs 40.2% (inactive); to `CC1(C)CC[C@]2(C(=O)O)CC[C@]3(C)C(=CCC4[C@@]5(C)C[C@@H](O)[C@@H]6OC(c7ccc(F)cc7)OC[C@@]6(C)C5CC[C@]43C)C2C1` (stereo not given in full), 13.3% (inactive); to `O=C(NN1C(=O)/C(=C/C=C/c2ccc([N+](=O)[O-])o2)SC1=S)c1cccc(O)c1`, -100% (active).
As for `Cc1ccc(C(=O)NN2C(=O)/C(=C/C=C/c3ccc([N+](=O)[O-])o3)SC2=S)cc1`, the growth is -100% (active).
Same read-out and setting: with `N/C(=N\c1nc2ccccc2s1)NC(=O)Nc1c(Cl)cccc1Cl` the figure was 48.1% (inactive); with `O=C(CN1C(=O)/C(=C/c2ccccc2Cl)SC1=S)N1CCOCC1`, 61.2% (inactive).
In the case of `CN(C)c1nc(NCCNS(=O)(=O)c2ccc(C3=Nc4c(N)nc(N)nc4NC(c4ccc(C(F)(F)F)cc4)C3)cc2)nc(Nc2ccc(F)cc2)n1` (stereo not given), the growth was 58.5% (inactive).
The same measure, in the same setting: to `O=C(CSc1nc2ccccc2c(=O)[nH]1)NCCN1CCCCC1` belongs 103% (inactive).
Still for that read-out and setting: to `Cn1cc(-c2nnc(N)nc2-c2c[nH]c3ccc(Br)cc23)c2cc(Br)cnc21` belongs 61.3% (inactive).
The same measure, in the same setting: to `O=C(O)Cn1c(O)c(/C=C2/C=c3cc4c(cc3=NC2=O)OCCO4)sc1=S` belongs 119% (inactive); to `N/C(=N\c1nc2ccccc2s1)NC(=O)Nc1ccc(Cl)cc1Cl`, -87.4% (active).
In the case of `Cc1ccc(-c2nc(C#N)c(S(=O)(=O)N3CCN(S(=O)(=O)c4ccccc4)CC3)o2)cc1`, the growth is -36.9% (active).
Same read-out and setting: with `COc1cccc(-c2nc(Nc3ccc(S(N)(=O)=O)cc3)c3ccccc3n2)c1` the figure was 17.7% (inactive).
The same measure, in the same setting: to `COc1ccc(/C=C/c2nc3ccccc3n3c(-c4ccc(Cl)cc4)nnc23)cc1` belongs 93.5% (inactive); to `CNS(=O)(=O)c1ccc(Nc2ccc(C(F)(F)F)cc2)c(-c2cn(C)cn2)c1`, 48.9% (inactive); to `CCS(=O)(=O)N1CCCC(C(=O)Nc2nc3ccc(NC(=O)c4ccc(F)c(OC)c4F)cc3s2)C1` (stereo not given), 63.5% (inactive).
Still for that read-out and setting: to `C#CCOc1cc(N(CC)CC)ccc1C(C(=O)NC(C)(C)C)N(C(=O)C1CCc2cc(F)ccc2O1)c1cc(C)cc(C)c1` (stereo not given) belongs 22.7% (inactive); to `C#CCOc1ccc(/C=N/Nc2nc(-c3ccc(Cl)cc3)cs2)cc1OC`, 68.6% (inactive).
For the compound `O=C(COc1ccc2c(c1)CCCC(=O)N2)NCc1ccccc1`, the growth is 103% (inactive).
Still for that read-out and setting: to `CN(C)c1nc(NCCNS(=O)(=O)c2ccc(C3=Nc4c(N)nc(N)nc4NC(c4ccccc4)C3)cc2)nc(Nc2ccc(F)cc2)n1` (stereo not given) belongs 76.3% (inactive); to `CC1(C)CC[C@]2(C(=O)O)CC[C@]3(C)C(=CCC4[C@@]5(C)C[C@@H](O)[C@@H]6OC(c7ccccc7F)OC[C@@]6(C)C5CC[C@]43C)C2C1` (stereo not given in full), 4.14% (active).
The same measure, in the same setting: with `Cc1cccc(-c2nc(Nc3ccc(C)c(S(N)(=O)=O)c3)c3ccccc3n2)c1` the figure was 15.3% (inactive).
Still for that read-out and setting: with `COC(=O)C[C@](O)(CCCC(C)(C)O)C(=O)O[C@H]1C(OC)=C[C@@]23CCCN2CCc2cc4c(cc2[C@@H]13)OCO4` the figure was 2.95% (active); with `Cn1cc(-c2cc(N)n3nc(-c4cn(C)c5ccccc45)cc3n2)c2cc(Cl)ccc21`, -28.2% (active).
Turning to `CC1(C)CC[C@]2(C(=O)O)CC[C@]3(C)C(=CCC4[C@@]5(C)C[C@@H](O)[C@@H]6OC(c7ccco7)OC[C@@]6(C)C5CC[C@]43C)C2C1` (stereo not given in full), the growth is 7.44% (active).
Same read-out and setting: to `Cn1cc(-c2cc3nc(-c4c[nH]c5ccc(Cl)cc45)cc(N)n3n2)c2ccccc21` belongs -100% (active); to `COc1ccc(Cc2nn(CC(=O)N/N=C/c3ccc(F)cc3)c(=O)c3c(C)noc23)cc1`, -39.4% (active); to `COc1cc2nc(SCc3ccccc3)n(-c3ccc(Cl)cc3)c(=O)c2cc1OC`, -66.4% (active).
On the same count and under the same terms, with `Cc1cccc(-c2nc(Nc3cccc(S(N)(=O)=O)c3)c3ccccc3n2)c1` the figure was 38.1% (inactive).
The same measure, in the same setting: with `COc1ccc2[nH]cc(-c3nnc(N)nc3-c3cn(C)c4ncc(Br)cc34)c2c1` the figure was 50.8% (inactive); with `CCN(CC)c1ccc(/C=N/Nc2nc(-c3ccc(C)cc3)cs2)c(O)c1`, 96.3% (inactive); with `N/C(=N\c1nc2ccccc2s1)NC(=O)Nc1ccccc1Br`, -39.3% (active).
